From PubChem
Most compounds without a hit are left out; they make up all but 2.4% or so of the library.
Pol beta inh: inhibitors of human DNA polymerase beta; hit rate 1.3% among 340,000; Potency, µM (highest dose often 114 µM), for inactives: top-dose activity change, negative = inhibition, usual class: inhibitors; Pol beta primer extension/strand displacement, fluorescence kinetic; P06746; note: % is set by controls: 0 for no effect and ±100 for the full control effect
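Preincubation: enzyme (10 nM) with compound, 15 min, RT. Reaction: substrate added to 50 nM final. Reads: 0 and 10 min. Analysis: normalized, Hill fit.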
POLH inh: blocks human DNA polymerase eta activity | hit rate 1.2% among 390,000 | AID 588591 | Q9Y253 | recombinant Pol eta, fluorescent DNA replication assay | Potency, µM (highest dose often 114 µM), inactives show at the highest dose activity change, negative = inhibition, hits mostly inhibitors; note: % is set by controls: 0 for no effect and ±100 for the full control effect
Target sequence (Q9Y253 whole entry, looked up): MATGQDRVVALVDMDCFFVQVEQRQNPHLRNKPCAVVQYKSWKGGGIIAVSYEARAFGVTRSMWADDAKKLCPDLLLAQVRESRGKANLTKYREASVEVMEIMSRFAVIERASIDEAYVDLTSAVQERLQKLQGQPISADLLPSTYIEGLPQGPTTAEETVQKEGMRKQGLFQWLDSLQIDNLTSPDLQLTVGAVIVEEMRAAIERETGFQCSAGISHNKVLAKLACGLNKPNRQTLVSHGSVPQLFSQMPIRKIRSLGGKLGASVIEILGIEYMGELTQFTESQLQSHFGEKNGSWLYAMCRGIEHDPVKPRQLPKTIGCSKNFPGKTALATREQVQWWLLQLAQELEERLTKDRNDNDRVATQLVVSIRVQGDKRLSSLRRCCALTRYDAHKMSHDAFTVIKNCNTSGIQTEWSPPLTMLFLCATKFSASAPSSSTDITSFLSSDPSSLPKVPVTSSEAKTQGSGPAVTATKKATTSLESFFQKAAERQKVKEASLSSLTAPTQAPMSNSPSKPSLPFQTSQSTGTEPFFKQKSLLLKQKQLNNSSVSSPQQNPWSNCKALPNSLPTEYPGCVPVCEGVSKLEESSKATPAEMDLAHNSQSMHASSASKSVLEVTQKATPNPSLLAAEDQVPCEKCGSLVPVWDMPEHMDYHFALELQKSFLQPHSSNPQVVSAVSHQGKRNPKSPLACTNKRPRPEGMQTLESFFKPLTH
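Fluorescent replication assay: 50 nM final substrate added after a 15 min room-temperature compound preincubation with 10 nM enzyme. Signal taken at 0 min and again at 10 min.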
WRN inhibitor: WRN helicase (human) inhibition; Q14191; WRN helicase unwinding, fluorescent forked duplex, kinetic; Potency, µM (titrated, usually from 114 µM), inactives show at the top dose activity change, negative = inhibition, hits mostly inhibitors; hit rate 0.46% among 360,000; AID 651768; note: % is set by controls: 0 for no effect and ±100 for the full control effect; nearly all actives have a fitted effect of over 55% in size
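Screening of the MLSMR collection measured strand separation of a quenched forked DNA duplex (100 nM) by 20 nM WRN with 2 mM ATP, all final. Compounds were preincubated with enzyme 15 min at room temperature.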
Pol iota inh: DNA polymerase iota (human) inhibition. AID 588590. Pol iota fluorescent replication assay, 10 min. hit rate 1% among 390,000. Potency, µM (highest dose often 115 µM), inactives show at the top dose activity, negative = inhibition, hits mostly inhibitors. Q9UNA4
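Fluorescent replication assay read twice, at 0 min and 10 min after adding 50 nM (final) substrate. Enzyme (10 nM) and compounds were first incubated 15 min at room temperature; enzyme-free buffer wells were negative controls.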
Pol kappa inh: inhibitors of human DNA polymerase kappa; AID 588579; Q9UBT6; Potency, µM (highest dose often 107 µM), for inactives: at the top dose activity, negative = inhibition, actives largely listed as inhibitors; hit rate 0.53% among 400,000; purified Pol kappa, fluorescent DNA synthesis assay, 10 min; note: % is set by controls: 0 for no effect and ±100 for the full control effect
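Here, compound and 10 nM enzyme are combined for 15 min at room temperature; adding 50 nM substrate (final) starts DNA synthesis, tracked by fluorescence at 0 and 10 min against buffer-only wells.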
FEN1 inhibitor: blocks human flap endonuclease 1. AID 588795. Potency, µM (top dose mostly 114 µM), without a hit: top-dose activity change, negative = inhibition, actives largely listed as inhibitors. Recombinant FEN1 flap cleavage, fluorescence, 15 min. hit rate 0.35% among 390,000; note: % is set by controls: 0 for no effect and ±100 for the full control effect; nearly all actives have a fitted effect of over 65% in size
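Read-out was taken twice, immediately and after 15 min, following addition of 50 nM substrate to 10 nM FEN1 that had sat with test compound for 15 min at room temperature. Curves came from a four-parameter Hill model.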
* marks the source's active call; other numbers are inactive results; ? = inconclusive; nt = no result given; [ ] = dose if it differs, or a comment. Calls come from the whole dose curve; as a rule, active = well fitted curve in the direction sought with a large enough effect; inconclusive = small, poorly fitted or top-dose-only effect, or another doubt; inactive = no such curve, though single readings can be large; an effect the other way counts as inactive or inconclusive. Potency is the fitted concentration of half-maximal effect.

SMILES	Pol beta inh	POLH inh	WRN inhibitor	Pol iota inh	Pol kappa inh	FEN1 inhibitor
N#Cc1nc(N(c2ccccc2)c2ccccc2)nc(-n2cccc2)n1	nt	nt	nt	-15%	-8%	-8%
CC1(OC(=O)C2CCCC2)C(=O)C=C2C=C(c3ccsc3)N(CCCCO)C=C2C1=O (configuration not stated)	29%	-7%	5%	107%	1%	15%
CC(=C1SC(=S)NC1=O)c1ccccc1	nt	3%	-11%[11.6 µM]	89µM*	-10%	3%
CC(C)(C)n1ncc2c(=O)n(Cc3cccc(-c4ccccc4)c3)cnc21	nt	nt	nt	20%	3%	6%
COc1ccc(/C=C/c2ccnc3ccccc23)c(OC)c1	nt	nt	nt	7%	-17%	-6%
Cc1cnc(NC(=O)CSc2nnc(Cc3ccccc3)o2)s1	-1%	-10%	-9%[57.1 µM]	71µM*	-7%	0%
O=C(O)CSc1c2c(nc3cc(C(=O)Nc4ccc(F)c(Cl)c4)ccc13)CCCC2	20%	50µM*	-6%[11.6 µM]	?	-10%	?
O=[N+]([O-])c1ccc(O)c(C=Nc2ccc3nc(-c4ccccc4)[nH]c3c2)c1	28µM*	?	-32%	-12%	-15%	-21%
CCCCN(C(=O)Cn1ncc(Cl)c(Cl)c1=O)c1c(N)n(CC(C)C)c(=O)[nH]c1=O	22µM*	28µM*	-34%	16µM*	71µM*	-20%
O=c1c2ccccc2sn1-c1cccc(Cl)c1	nt	1%	0%	nt	nt	nt
O=C(/C=C1\NC2(CCCC2)Cc2ccccc21)C(=O)N/N=C/c1ccc(O)c(O)c1	2µM*	11µM*	?	?	-39%	-31%
CCc1ccc(OCC(=O)Nc2ccc(-c3nc4ccccc4o3)c(O)c2)cc1	2.2µM*	?	-18%	0%	-15%	4%
Cc1nc([N+](=O)[O-])cn1CC(=O)c1ccc2c(c1)OCCO2	nt	nt	nt	-8%	9%	-5%
O=C(NCCc1ccccc1)c1nccc2ccccc12	nt	4%	1%	6%	-3%	-5%
O=C1CC(c2ccccc2)=NN1c1ccccc1	nt	-4%	-5%	-31%	-19%	-6%
Cc1cccc(C)c1NC(=O)c1ccc2nc(CCc3ccccc3)oc2c1	6%	-11%	nt	?	-11%[60.1 µM]	4%
CC(C)OCCCn1c(=O)c2ccccc2n2c(-c3ccccc3)nnc12	-1%	-17%	nt	24%	3%	5%
Cc1ccc(NC(=S)N/N=C/c2ccc([N+](=O)[O-])s2)cc1	-9%	-19%	-12%	9%	-6%	-17%
Cc1ccc(C)c(S(=O)(=O)c2nnn3c2nc(NCc2ccc4c(c2)OCO4)c2sccc23)c1	9%	-10%	nt	13%	3%	13%
Cc1noc(-c2ccc(N3CCCCC3C)c([N+](=O)[O-])c2)n1 (configuration not stated)	40µM*	-18%	nt	-12%	-12%	5%
COc1ccc(N2CCN(C(=O)c3c(C)oc4ncn(CC(C)C)c(=O)c34)CC2)cc1	-17%	-18%	nt	10%	-2%	17%
O=C1NC(=S)S/C1=C\c1cc2ccccc2nc1N1CCCCC1	?	40µM*	8%[11.6 µM]	-9%	-4%	-12%
Cc1cccc2c1-c1sc(C(=O)NCc3ccccc3Cl)cc1CO2	16%	-12%	nt	11%	-3%	11%
Cc1ccc(-c2csc(/C(C#N)=C(\O)CCl)n2)cc1	?	45µM*	-22%	?	-18%	51%
COc1ccc(-n2c(O)c(C=Nc3ccccc3)c3ccccc3c2=O)cc1	-23%	-12%	-16%	20%	-2%	1%
SMILES	Pol beta inh	POLH inh	WRN inhibitor	Pol iota inh	Pol kappa inh	FEN1 inhibitor
COc1ccc(Cl)cc1NC(=O)C1CCN(S(=O)(=O)c2ccc(F)cc2)CC1	17%	-16%	nt	89µM*	-38%	?
O=C(NCCc1cn2ccccc2n1)c1cc(COc2ccc3ncccc3c2)on1	40µM*	-10%	-4%	36%	-23%	0%
CCc1ccccc1N(CC)C(=O)Cn1nc(Cc2ccncc2)c2ccccc2c1=O	40%	-3%	nt	19%	-5%	-13%
Cn1ccnc1SCC(=O)Nc1sccc1C#N	32µM*	?	-9%[57.1 µM]	?	?	-4%
Cc1nc2c(=O)[nH]c(=S)n(C)c2nc1C	56%	4%	56µM*	?	-16%	?
C=C(CN(C)C)C(=O)c1cc(OC)c(OC)cc1OC	nt	-7%	?	-3%	-8%	3%
Cc1c(CCC(=O)N2CCC(C(=O)O)CC2)c(=O)oc2cc3oc4c(c3cc12)CCCC4	35µM*	8%	-1%	-3%	4%	-4%
Cc1c(C2=CCN(S(=O)(=O)c3ccc(CC(C)C)cc3)CC2)c2ccccc2n1CC(=O)N1CCCC1	-25%	-15%	nt	?	-24%	-6%
COc1ccc(CSc2nncn2N)cc1Br	27%	-6%	-5%	9%	-6%	-5%
O=C(NC(Cc1ccccc1)C(=O)O)/C(=C\c1ccco1)NC(=O)c1ccccc1 (configuration not stated)	40µM*	14µM*	-27%[57.1 µM]	?	-27%	-3%
OC[C@@H]1[C@@H](c2ccc(F)cc2)C(c2ccc(F)cc2)=NN1c1ccccc1	nt	nt	nt	nt	-20%	nt
CC1=NN(c2ccc([N+](=O)[O-])cc2)C(=O)C1	nt	10%	?	78%	-11%	-2%
C#Cc1ccc([C@@H]2C=C(C(=O)O)O[C@H](OCc3ccc(CO)cc3)C2)cc1	22µM*	40µM*	-31%	?	?	12%
Cn1c(O)c(/C=N/NC(=O)c2cc3ccccc3cc2O)c2ccccc21	?	-20%	-24%	?	-23%	4%
CCNc1nc(N2CCCN(C)CC2)nc2cc(OC)c(OC)cc12	nt	nt	nt	0%	-1%	?
Cc1ccc(C)c(NC(=O)CN(CCc2ccccc2)S(=O)(=O)c2ccccc2)c1	19%	-11%	nt	79µM*	-16%	89µM*
CCN(CC)c1ccc(NS(=O)(=O)c2cc(-c3onc(C)c3C)ccc2OC)c(C)c1	-3%	-15%	nt	30%	-4%	-1%
